Data on 40 molecules can be found in PubChem BioAssay (Tox21).

Each structure is given as a SMILES string. “And” between values parts separate entries of the source, which are not always exact repeats. Equal entries are not always repeated. Records with an inconclusive call do not appear. Some structures have more than one record in an assay (separate samples or runs), and their calls can disagree. The source made the active and inactive calls. Calls follow the shape of the dose curve; as a rule, active = well fitted cell-killing curve with a large enough effect in the repeat runs; inconclusive = weak or mixed curves, or effect the other way; inactive = flat fitted curve, though single readings scatter. Starred links: 1 amine or outer side, 2 acyl side, 3 side chain; linkers in the order of their positions; H or OH if unused. Positions of bridges follow the written chain, without caps; N, C: chain ends. Non-standard residues stand in square brackets, D forms with d. Residues, ends and D or L forms follow the SMILES beside them. Chains are numbered I, II in the order given. Actinocin(9to1) = Cc1c2oc3c(C)ccc(C(=O)[*:1])c3nc-2c(C(=O)[*:2])c(N)c1=O; NMeV = CN[C@H](C(=O)O)C(C)C; Sar = CNCC(=O)O
% is scaled to controls: 0 for no effect and ±100 for the full control effect; potency is read from the fitted curve at half-maximal effect.

The nature of the test: qHTS assay to identify small molecule agonists of the androgen receptor (AR) signaling pathway in the presence of an antagonist - cell viability counter screen (AID 1259379). Also: nearly all actives have a fitted effect of over 25% in size. Conditions: MDA-kb2 viability, CellTiter-Fluor, 16 h; series mostly up to 92.4 µM; activity change, negative = cytotoxicity: at the top concentration. The source says: National Center for Advancing Translational Sciences [NCATS]
NIH Chemical Genomics Center [NCGC]
U.S. Environmental Protection Agency [EPA]
National Institutes of Environmental Health Sciences [NIEHS]
National Toxicology Program [NTP]
U.S. Food and Drug Administration [FDA]
Androgen receptor (AR) is an important member of nuclear receptor family. Its signaling plays a critical role in AR-dependent prostate cancer and other androgen related diseases. Considerable attention has been given in the past decades to develop methods to study and screen for the environmental chemicals that have the potential to interfere with metabolic homeostasis, reproduction, developmental and behavioral functions. Therefore AR binding assay for screening against androgen agonists and antagonists can be used to identify potential endocrine disruptors.
MDA-kb2 cells (from ATCC, deposited by Wilson et al.) are human breast carcinoma cells that were stably transfected with a luciferase reporter gene under control of the MMTV promoter that contains response elements for both androgen receptor (AR) and glucocorticoid receptor (GR). This particular screening for measuring luciferase reporter gene activity using MDA-kb2 cells against Tox21 10K library compounds is a confirmation study on agonist mode screening in the presence of AR-antagonist compound (Nilutamide) at 3.0uM final concentration. The cytotoxicity of the compounds was tested in parallel by measuring the cell viability using CellTiter-Fluor assay system (Promega, Madison, WI) in the same wells.
Tox21 Assay Protocol Summary:
MDA-kb2 cells (cells cultured without CO2) were dispensed at 3,000 cells/well in 4uL of culture medium into white wall/solid-bottom 1536-well plates (Corning Life Sciences, Corning, NY) using a Multidrop Combi (Thermo Fisher Scientific Inc., Waltham, MA) dispenser. The assay plates were incubated at 37C and 0% CO2 for 5hr. One uL of 3.0uM (final concentration) Nilutamide or assay buffer was added using two separate tips of Flying Reagent Dispenser (FRD, Aurora Discovery, San Diego, CA). Then 23nL of compounds dissolved in DMSO at 15 concentrations and positive controls were transferred to the assay plates using a Pintool station (Wako, San Diego, CA). The assay plates were incubated at 37C and 0% CO2 for 16 hr. After 15hr incubation at 37C, 1uL/well CellTiter-Fluor reagent (Promega Corporation) was added to each well of the assay plates using FRD. After 1hr incubation at 37C and 0% CO2, the fluorescence signal was measured using a ViewLux plate reader (PerkinElmer, Shelton, CT).
On the technique in general: In qHTS, concentration-response curves come from the screen itself.
Consider `O=C(O)c1cn(-c2ccc(F)cc2)c2cc(N3CCNCC3)c(F)cc2c1=O`, for which the Potency result is “inactive”.
Still for that read-out and setting: under `CCCOC(=O)c1cc(O)c(O)c(O)c1` stands “inactive”.
`NC(Cc1ccc(Cl)cc1)C(=O)O` (stereo not given): the activity change, negative = cytotoxicity was 4.35% [at 0.35 µM] (inactive).
Regarding `Cc1c(O)cccc1C(=O)N[C@@H](CSc1ccccc1)[C@H](O)CN1C[C@H]2CCCC[C@H]2C[C@H]1C(=O)NC(C)(C)C`, the Potency is 53 µM (active) and 23.7 µM (active).
As for `Nc1ccc(O)cc1`, the Potency is 56.6 µM (active) and inactive.
For `CCN1CCCC1CNC(=O)c1cc(S(=O)(=O)CC)c(N)cc1OC` (stereo not given), the “activity change, negative = cytotoxicity” value was 0.234% [at 42.5 µM] (inactive).
For `CCCCN(CCO)CCCC`, the “activity change, negative = cytotoxicity” value was -1.31% (inactive).
With `CC(=O)Nc1ccc(C(=O)CCl)cc1`, the Potency is 54.5 µM (active).
On the same count and under the same terms, under `c1ccc2n[nH]nc2c1` stands “inactive”.
Consider `CCC(=O)/C=C/C1C(C)=CCCC1(C)C` (stereo not given), for which the Potency result is “inactive”.
Still for that read-out and setting: as for `CN(C)c1ccc2nc3ccc(=[N+](C)C)cc-3sc2c1`, the figure is 3.3 µM (active) and 6.86 µM (active) and 4.22 µM (active).
In the case of `C#CC(C)(CC)OC(=O)c1ccccc1C(=O)O` (stereo not given), the “activity change, negative = cytotoxicity” value was 0.279% [at 42.5 µM] (inactive).
Regarding `Nc1nc(=S)c2[nH]cnc2[nH]1`, the Potency entry was “inactive”.
As for `CCC(C)(Oc1ccc(C2(c3ccc(OC(C)(CC)C(=O)O)cc3)CCCCC2)cc1)C(=O)O` (stereo not given), the “activity change, negative = cytotoxicity” value was 4.91% [at 42.5 µM] (inactive).
Turning to `c1cc(C(c2ccc(OCC3CO3)cc2)C(c2ccc(OCC3CO3)cc2)c2ccc(OCC3CO3)cc2)ccc1OCC1CO1` (stereo not given), the Potency result was “inactive”.
As for `Clc1ccc2c(c1)C(N1CCNCC1)=Nc1ccccc1O2`, the Potency was 61.1 µM (active) and 29.8 µM (active).
Same read-out and setting: as for `Cc1c2oc3c(C)ccc(C(=O)N[C@@H]4C(=O)N[C@H](C(C)C)C(=O)N5CCC[C@H]5C(=O)N(C)CC(=O)N(C)[C@@H](C(C)C)C(=O)O[C@@H]4C)c3nc-2c(C(=O)N[C@@H]2C(=O)N[C@H](C(C)C)C(=O)N3CCC[C@H]3C(=O)N(C)CC(=O)N(C)[C@@H](C(C)C)C(=O)O[C@@H]2C)c(N)c1=O` (I: T[dV]P[Sar][NMeV] / II: T[dV]P[Sar][NMeV]; ester I:1-I:C, II:1-II:C; linker I:N-II:N via Actinocin(9to1)), the figure is 10.6 µM (active).
In the case of `c1cnc2cc3c(cc2n1)C1CNCC3C1`, the “activity change, negative = cytotoxicity” value is 0.416% [at 42.5 µM] (inactive).
`CC(=O)C1=C(C)[C@@H]2C[C@@]3(C1)[C@H](C)CC[C@H]3C2(C)C`: the Potency result was “inactive”.
Regarding `CCc1cc(C(C)(C)C)c(O)c(C(C)(C)C)c1`, the Potency result was “inactive”.
Take `O=Nc1ccc(Nc2ccccc2)cc1`: the Potency was 54.8 µM (active) and 54.5 µM (active).
On the same count and under the same terms, as for `Cc1cc(OCCOCC[N+](C)(C)Cc2ccccc2)ccc1C(C)(C)CC(C)(C)C`, the figure is 54.2 µM (active) and 29.8 µM (active); as for `CCC[C@H](N[C@@H](C)C(=O)N1[C@H](C(=O)O)C[C@@H]2CCCC[C@@H]21)C(=O)OCC`, “inactive”.
For `C=CS(=O)(=O)O`, the “activity change, negative = cytotoxicity” value was 4.7% (inactive).
Consider `CC(C)(C)NCC(O)c1cc(O)cc(O)c1` (stereo not given), for which the “activity change, negative = cytotoxicity” value was 0.0329% [at 42.5 µM] (inactive).
In the case of `Nc1nc2ccccc2[nH]1`, the Potency entry is “inactive”.
In the case of `O=C(O)Cn1cnnn1`, the “activity change, negative = cytotoxicity” value is 2.44% [at 42.5 µM] (inactive).
As for `CC(C(O)c1ccc(O)cc1)N1CCC(Cc2ccccc2)CC1` (stereo not given), the “activity change, negative = cytotoxicity” value was -6.25% [at 42.5 µM] (inactive).
For `Cc1ccnc2c1NC(=O)c1cccnc1N2C1CC1`, the Potency result was “inactive”.
Consider `Cc1cc(C(C)(C)C)c(O)c(C(C)(C)C)c1`, for which the Potency result is “inactive”.
In the case of `CC(=O)O[C@]1(C(C)=O)CC[C@H]2[C@@H]3C[C@H](C)C4=CC(=O)CC[C@]4(C)[C@H]3CC[C@@]21C`, the “activity change, negative = cytotoxicity” value is 0.0426% [at 42.5 µM] (inactive).
Take `COc1cc(C(=S)N2CCOCC2)ccc1O`: the “activity change, negative = cytotoxicity” value is 3.04% [at 42.5 µM] (inactive).
For the molecule `CCOC(=O)C(C)C(C)=O` (stereo not given), the “activity change, negative = cytotoxicity” value is 3.03% (inactive).
In the case of `Oc1ccc(Cl)cc1Cc1cc(Cl)ccc1O`, the Potency was 39.3 µM (active) and 27.3 µM (active) and 29.8 µM (active).
Still for that read-out and setting: as for `CCCN[C@H]1CCc2nc(N)sc2C1`, the entry is “inactive”.
In the case of `CCCCC(CC)COC(=O)CC(C(=O)OCC(CC)CCCC)S(=O)(=O)O` (stereo not given), the “activity change, negative = cytotoxicity” value is -6.13% (inactive).
As for `CN(C)c1ccc(C(=C2C=CC(=[N+](C)C)C=C2)c2ccccc2)cc1`, the Potency was 3.86 µM (active) and 3.35 µM (active) and 2.66 µM (active).
In the case of `CC(C)(C)NC(=O)[C@@H]1CN(Cc2cccnc2)CCN1C[C@@H](O)C[C@@H](Cc1ccccc1)C(=O)N[C@H]1c2ccccc2C[C@H]1O`, the Potency entry was “inactive”.
For the molecule `CC1COc2c(N3CCN(C)CC3)c(F)cc3c(=O)c(C(=O)O)cn1c23` (stereo not given), the “activity change, negative = cytotoxicity” value is 1.74% [at 42.5 µM] (inactive).
Turning to `CC(C)CCOC(=O)c1ccc(N(C)C)cc1`, the “activity change, negative = cytotoxicity” value was -2.4% [at 42.5 µM] (inactive).
